Tested on: not listed separately
Test: RPMI8226 myeloma cell viability, profiling panel, resazurin fluorescence, basal, 24 h, PK04 Diversity Set (AID 1180);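 further: RPMI8826 multiple myeloma cell line at 5000 cells per well; test concentration not given here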
Details: higher = more signal

Compound	z-score
[N-]=[N+]=NCc1ccccc1[C@H]1OC(c2ccc(OCCCO)cc2)=N[C@@]1(Cc1ccccc1N=[N+]=[N-])C(=O)O	-0.0412
COC(=O)c1c2oc(c1C(=O)OC)C(=O)N[C@H](Cc1ccccc1)Cn1cc(nn1)C1(CCCCC1)NC(=O)N[C@H](CO)CC2	0.245
CC(C)N1CC=CC23O[C@@H]4/C=C\CCCOC(=O)C4[C@H]2C(=O)N(C(C)CO)[C@@H]3C1=O (stereo not given in full)	0.734
O=C1C2C=CC(C(O)C3CCCCC3)N(Nc3ccccc3F)C2C(=O)N1c1ccccc1 (stereo not given)	-0.14
CC1CC/C=C\[C@H]2OC34C=CCN(C(C)C)C(=O)[C@H]3N(C(C)CO)C(=O)[C@@H]4C2C(=O)O1 (stereo not given in full)	0.832
CC(C)(C)OC(=O)CC[C@@]1(C(N)=O)N=C(c2ccc(OCCCO)cc2)O[C@@H]1c1ccccc1CN=[N+]=[N-]	-0.17
O=C(NC1CC1)[C@@H]1c2ccccc2C(=O)N(C2CCCCC2)[C@H]1c1ccc(CO)cc1	-0.166
COc1ccc(CCNC(=O)[C@@]2(c3ccc([N+](=O)[O-])cc3)CC(=O)N(C3CCCCC3)[C@@H]2c2ccc(CO)cc2I)cc1	-0.593
C=C(COC)C(=O)CC[C@@H](OC(=O)c1ccccc1-c1ccccc1C(=O)O)c1ccccc1OCCO	-1.81

Molecular target: E3 ubiquitin-protein ligase XIAP (Homo sapiens) (UniProt P98170)
Sequence (P98170 whole entry, looked up): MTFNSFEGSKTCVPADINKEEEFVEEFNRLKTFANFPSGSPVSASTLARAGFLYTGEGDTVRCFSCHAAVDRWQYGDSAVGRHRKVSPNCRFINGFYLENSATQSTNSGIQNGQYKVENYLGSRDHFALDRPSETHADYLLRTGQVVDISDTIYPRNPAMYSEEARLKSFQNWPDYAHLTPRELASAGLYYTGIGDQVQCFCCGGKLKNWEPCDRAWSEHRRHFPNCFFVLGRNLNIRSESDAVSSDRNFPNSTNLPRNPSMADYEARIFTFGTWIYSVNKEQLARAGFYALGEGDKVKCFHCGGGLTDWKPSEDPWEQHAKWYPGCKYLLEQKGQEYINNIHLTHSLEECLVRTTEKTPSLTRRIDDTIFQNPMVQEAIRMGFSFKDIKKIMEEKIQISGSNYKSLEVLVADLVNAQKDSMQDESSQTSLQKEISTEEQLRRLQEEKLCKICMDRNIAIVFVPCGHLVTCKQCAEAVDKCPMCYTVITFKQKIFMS
Test: XIAP binders, primary screen, biophysical, small-molecule microarray, fluorescence 635 nm (AID 1181);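 further: score merges 667 nm emission and signal to noise over triplicate slides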
Details: small-molecule microarray binding, higher = more signal

Compound	composite z-score
COCCOC(=O)N1C(=O)[C@@]2(c3cc(C#CCCO)ccc31)[C@H](C(=O)N1CCN(c3ncccn3)CC1)[C@H]1C(=O)O[C@H](c3ccccc3)[C@H](c3ccccc3)N1[C@@H]2c1ccc(OCCO)cc1	0.0432
CC[C@@H](O[Si](C#C[Si](C(C)C)(C(C)C)C(C)C)(C(C)C)C(C)C)c1cn(Cc2cccc(Cl)c2)nn1	0.0583
COCCOC(=O)N1C(=O)[C@@]2(c3cc(C#CCC(C(=O)OC)C(=O)OC)ccc31)[C@H](c1ccc(O)cc1)N1[C@H](c3ccccc3)[C@H](c3ccccc3)OC(=O)[C@H]1[C@@H]2C(=O)N1CCc2cc(OC)c(OC)cc2C1	-0.0233
Cc1ccc(S[C@]2(C(=O)NCCN3CCOCC3)CC(=O)N(C(C)C)[C@@H]2c2ccc(CO)cc2I)cc1	-0.0304
CC(C)c1ccc(NN2C(C(O)c3ccccc3)C=CC3C(=O)N(c4ccccc4)C(=O)C32)cc1 (stereo not given)	-0.0669
CC(C)C(=C=CC[C@H](O)c1cccc(OCCO)c1)C[C@H](O)c1ccccn1	0.0436
COCCOC(=O)N1C(=O)[C@@]2(c3cc(C#CCNC(N)=O)ccc31)[C@H](c1ccc(O)cc1)N1[C@H](c3ccccc3)[C@H](c3ccccc3)OC(=O)[C@H]1[C@@H]2C(=O)N1CCc2cc(OC)c(OC)cc2C1	0.171
[N-]=[N+]=NCc1ccccc1[C@H]1OC(c2ccc(OCCCO)cc2)=N[C@@]1(Cc1ccccc1N=[N+]=[N-])C(=O)N1CCOCC1	0.122
C=C(CCCC)/C(=C/C[C@@H](OC(C)=O)c1cccc(OCCO)c1)c1cc(C(=O)OC)ccc1OC	-0.0447
C=CCNC(=O)[C@H]1[C@@H]2C(=O)O[C@@H](c3ccccc3)[C@@H](c3ccccc3)N2[C@@H](c2ccc(OCCO)cc2)[C@]12C(=O)N(C(=O)OCCOC)c1ccc(C#CCC(C(=O)OC)C(=O)OC)cc12	0.0899
C=CCOC(=O)[C@@H]1[C@H]2C(=O)O[C@H](c3ccccc3)[C@H](c3ccccc3)N2[C@H](c2ccc(OCCOC(=O)[C@@H]3C[C@@H]4C(=O)N[C@@H](CC(C)C)C(=O)N4[C@@H]3c3ccc(O)cc3)cc2)[C@@]12C(=O)Nc1ccc(I)cc12	0.155
COC(=O)[C@@]1(Cc2ccc(F)cc2)[C@H]2c3cc(C(=O)N4CCCC4)n(C[C@H](O)CO)c3C[C@H]2CN1C(=O)c1ccccc1	0.0811
COc1cc2c(cc1O)C(C)N(Cc1sc3ccccc3c1Cl)CC2 (stereo not given)	-0.148
Cc1ccc(S(=O)(=O)N2[C@@H](c3ccccc3)C(C(=O)O)=CC[C@H]2c2ccc(F)cc2)cc1	0.142
C=C(C(=O)CC[C@@H](OC(=O)c1ccccc1-c1ccccc1C(=O)O)c1ccc(OCCO)cc1)C(C)C	-0.101
C=CC[C@H](OC(=O)Nc1ccc(SC)cc1)c1ccc(O)c(F)c1	0.0297
O=C1c2ccccc2[C@@]2(Cc3ccccc3N(CC(F)(F)F)C2=O)[C@H](c2ccc(CO)cc2)N1Cc1ccccc1	-0.231
C#CCN(C(=O)OC(C)(C)C)[C@H](CO)c1ccccc1	-0.005

Compound	composite z-score
COC(=O)[C@@]1(Cc2ccc(F)cc2)[C@H]2c3cc(C(=O)N4CCCC4)n(CCc4c[nH]c5cc(F)ccc45)c3C[C@H]2CN1C(=O)c1ccccc1	0.0535
CC[C@@H]1C=C(C(=O)O)[C@H](c2cccc(Cl)c2)N1S(=O)(=O)c1ccc(C)cc1	1.12
C=CCNC(=O)[C@@H]1[C@H]2C(=O)O[C@H](c3ccccc3)[C@H](c3ccccc3)N2[C@H](c2ccc(OCCO)cc2)[C@@]12C(=O)N(C(=O)OCCOC)c1ccccc12	0.0623
COCCCNC(=O)[C@@]1(CCC(=O)OC(C)(C)C)N=C(c2ccc(OCCCO)cc2)O[C@H]1c1ccccc1	-0.171
CC(C)C[C@@H]1NC(=O)[C@@H]2C[C@H](C(=O)NCCCCCCNC(=O)CS)[C@H](c3ccc(O)cc3)N2C1=O	0.291
C=C(COC)/C(=C/C[C@@H](OC(=O)c1ccncc1)c1ccccc1OCCO)c1cnc2ccccc2c1	0.166
C=C(C(=O)CC[C@H](OC(=O)c1ccccc1-c1ccccc1C(=O)O)c1ccc(OCCO)cc1)C(C)C	0.125
COC(=O)Cn1c(C(=O)N(C)C)cc2c1C[C@H]1CN(C(=O)c3ccccc3)[C@@](Cc3ccccc3)(C(=O)OC)[C@@H]21	0.343
COc1cc(Cc2cc3c(c(-c4ccccc4)n2)[Si](C(C)C)(C(C)C)OC3)cc(OC)c1OC	-0.305
[N-]=[N+]=NCc1ccccc1[C@H]1OC(c2ccc(OCCCO)cc2)=N[C@@]1(Cc1ccccc1N=[N+]=[N-])C(=O)O	0.166
COC(=O)c1c2oc(c1C(=O)OC)C(=O)N[C@H](Cc1ccccc1)Cn1cc(nn1)C1(CCCCC1)NC(=O)N[C@H](CO)CC2	-0.113
CC(C)N1CC=CC23O[C@@H]4/C=C\CCCOC(=O)C4[C@H]2C(=O)N(C(C)CO)[C@@H]3C1=O (stereo not given in full)	-0.102
O=C1C2C=CC(C(O)C3CCCCC3)N(Nc3ccccc3F)C2C(=O)N1c1ccccc1 (stereo not given)	-0.235
CC1CC/C=C\[C@H]2OC34C=CCN(C(C)C)C(=O)[C@H]3N(C(C)CO)C(=O)[C@@H]4C2C(=O)O1 (stereo not given in full)	0.0345
CC(C)(C)OC(=O)CC[C@@]1(C(N)=O)N=C(c2ccc(OCCCO)cc2)O[C@@H]1c1ccccc1CN=[N+]=[N-]	0.119
O=C(NC1CC1)[C@@H]1c2ccccc2C(=O)N(C2CCCCC2)[C@H]1c1ccc(CO)cc1	-0.323
COc1ccc(CCNC(=O)[C@@]2(c3ccc([N+](=O)[O-])cc3)CC(=O)N(C3CCCCC3)[C@@H]2c2ccc(CO)cc2I)cc1	-0.16
C=C(COC)C(=O)CC[C@@H](OC(=O)c1ccccc1-c1ccccc1C(=O)O)c1ccccc1OCCO	0.261

From PubChem BioAssay
